# Rows were chosen to be rich in hits. Some 19% of all compounds tested hit in one or more screens of this group.
# TDP1 cell CPT: qHTS for Inhibitors of human tyrosyl-DNA phosphodiesterase 1 (TDP1): qHTS in cells in presence of CPT; chicken DT40 Tdp1-/-;hTDP1 cells + 20 nM CPT, ATP luminescence, 48 h; Potency, µM (titrated, usually from 46.2 µM), for inactives: at the top dose activity change, negative = growth inhibition, hits mostly inhibitors; hit rate 12% among 420,000; note: potency is the fitted concentration of half-maximal effect; nearly all actives have a fitted effect of over 55% in size
#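 Chicken DT40 Tdp1-/- cells complemented with human TDP1, 400 cells/well, exposed to compounds plus 20 nM camptothecin for at least 48 h at 37 C; viability read as ATP content by CellTiter-Glo luminescence.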
# IL-1B inflam inh: qHTS for Inhibitors of Inflammasome Signaling: IL-1-beta AlphaLISA Primary Screen; THP-1 LPS/ATP IL-1B secretion, AlphaLISA, 16 h; stronger effect = lower value; activity change, % at 57.5 µM; hit rate 4.7% among 360,000; in the data active = activity change below about -50%; inconclusive = mostly about -30% to -49%
#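 Secreted IL-1B measured by AlphaLISA bead assay after 16 h compound exposure of THP-1 cells; compounds (final up to 57.5 uM) added 1 h before LPS (250 ng/mL) and ATP (1.25 mM) stimulation; lower signal means less secretion.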
# TDP1 cell noCPT: qHTS for Inhibitors of human tyrosyl-DNA phosphodiesterase 1 (TDP1): qHTS in cells in absence of CPT; DT40 Tdp1-/- hTDP1 cells, no CPT, ATP luminescence, 48 h; Potency, µM (highest dose often 46.2 µM), for the others: at the top dose activity change, negative = growth inhibition, most hits filed as inhibitors; hit rate 15% among 420,000; AID 686978, 2013; note: potency is the fitted concentration of half-maximal effect; nearly all actives have a fitted effect of over 55% in size
#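 Growth kinetics read by CellTiter-Glo luminescence after ≥48 hr at 37 °C. Cells: DT40 Tdp1-/- stably carrying human TDP1, 400 per well, compound exposure in the absence of CPT (DMSO vehicle).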
# HT1080NT lethal: qHTS for induction of synthetic lethality in tumor cells producing 2HG: qHTS for the HT-1080-NT fibrosarcoma cell line | HT-1080-NT fibrosarcoma viability, CellTiter-Glo ATP luminescence, 48 h | Potency, µM (top dose mostly 46.1 µM), inactives show at the top dose activity, negative = less viability, most hits filed as cytotoxic | hit rate 1.6% among 360,000 | AID 686970, 2013;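 note: NT is the 2HG producing partner of a matched IDH1 knockdown line; potency is the fitted concentration of half-maximal effect; 0% = DMSO-treated cells and -100% = media-only wells without cells; nearly all actives have a fitted effect of over 55% in size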
#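 Read-out is CellTiter-Glo luminescence after 10 minutes at room temperature, following 48 hours' compound treatment of HT-1080-NT cells (750 cells/well, RPMI, 5% FBS, 37 degrees C).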
# HT1080 IDH1KD tx: qHTS for induction of synthetic lethality in tumor cells producing 2HG: qHTS for the HT-1080-IDH1KD cell line; HT-1080 IDH1 knockdown viability, ATP luminescence, 48 h; Potency, µM (series often up to 46.1 µM), without a hit: at the highest dose activity, negative = toxicity, most hits filed as cytotoxic; hit rate 2% among 360,000;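 note: potency is the fitted concentration of half-maximal effect; 0% = DMSO wells and -100% = cell-free medium wells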
#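 Using the IDH1-knockdown HT-1080 line run in the same batch and compound series as the NT line, viability after 48 h at 37 °C was determined by CellTiter-Glo luminescence and expressed as % activity.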
# Active calls of the source: *; ? = inconclusive; . = no result given; [ ] = dose if it differs, or a comment. Unless noted, calls come from the whole dose curve; as a rule, active = well fitted curve in the direction sought with a large enough effect; inconclusive = small, poorly fitted or top-dose-only effect, or another doubt; inactive = no such curve, though single readings can be large; an effect the other way counts as inactive or inconclusive. Unless noted, % is set by controls: 0 for no effect and ±100 for the full control effect.
SMILES,TDP1 cell CPT,IL-1B inflam inh,TDP1 cell noCPT,HT1080NT lethal,HT1080 IDH1KD tx
Cc1ccc(C(=O)CSC2=C(C#N)C(c3ccco3)C3=C(CC(C)(C)CC3=O)N2)cc1 (stereo unspecified),13µM*,-85*,10µM*,-30%,?
Cc1ccccc1NC(=O)C(C)Sc1nnc(CN2CCCC2)n1Cc1ccccc1 (stereo unspecified),?,-22,16µM*,0%,-2%
CC(C)Oc1ccc(CN2CCC2(C)C(=O)NCc2cccc3ccccc23)cc1 (stereo unspecified),12µM*,-19,15µM*,18µM*,?
Cc1occc1C(=O)NNC(=O)Nc1ccc(Cl)c(Cl)c1,15µM*,-12,?,-3%,-12%
CCc1ccc(NC(=O)Cn2cnc3sc(C)c(S(=O)(=O)N4CCN(c5ccccc5OC)CC4)c3c2=O)cc1,?,.,16µM*,.,.
COc1ccc(OC)c(NC(=O)C2=C(C)Nc3ncnn3C2c2cccs2)c1 (stereo unspecified),-24%,-29,-35%,1%,-1%
COc1ccccc1NS(=O)(=O)c1ccc(N/N=C/c2ccccc2OCC(=O)O)c([N+](=O)[O-])c1,-7%,-3,-7%,-17%,-14%
Cc1cccc(NC(=S)N2CCC(NC(=O)C3CCCCC3)CC2)c1,-3%,-3,-12%,-7%,13%
Cc1ccc(-n2ncc3c(N4CCN(C)CC4)ncnc32)cc1Cl,?,.,21µM*,.,.
O=C(Nc1ccc(F)cc1)N1CCc2ccccc2C1,-28%,-55*,?,10%,-1%
Nc1ccccc1SC(CC(=O)c1ccccc1)c1ccccc1 (stereo unspecified),?,-12,13µM*,?,?
COc1ccc(NC(=O)CC(C)n2ccnc2)cc1 (stereo unspecified),0%,24,-1%,14%,5%
COc1ccc(-c2[nH]ncc2CNC(C)c2cn(C)nc2C)c(F)c1 (stereo unspecified),-9%,-4,-4%,-5%,1%
CC(=O)NC(Cc1cccc(C)c1)C(=O)NC1CCN(C(=O)c2ccc([N+](=O)[O-])cc2)CC1 (stereo unspecified),-2%,4,-24%,1%,13%
Cc1cc([N+](=O)[O-])nn1CC(=O)N/N=C/c1ccccc1Br,-23%,1,-16%,-8%,-7%
FC(F)(F)c1ccc(CN2C[C@@H]3C(c4ccccc4)C4(c5cccnc5)CC3(C4)[C@H]2c2ccccc2)cc1 (stereo partly specified),?,7,?,2%,2%
C/C=C/c1ccc(OCC(=O)N2CCc3cc(OC)c(OC)cc3C2)c(OC)c1,?,?,23µM*,-8%,0%
COc1ccc(Cn2ccc3nc(C)c(C(=O)NCc4ccc(SC)cc4)cc3c2=O)cc1,-4%,.,?,.,.
CCOC(=O)/C(=N\Nc1ccc(Br)cc1)N1CC(C)OC(C)C1 (stereo unspecified),-1%,-5,-24%,?,?
COc1ccc(CCNC(=S)Nc2cc(C)ccc2C)cc1,?,-8,?,-5%,-4%
CCC(C)C(=O)Nc1nc(C)c(-c2csc(Nc3cc(OC)ccc3OC)n2)s1 (stereo unspecified),16µM*,-16,15µM*,-1%,-13%
CC(C)[C@H](NS(=O)(=O)/C=C/c1ccccc1)C(=O)OCC(=O)NC(N)=O,-2%,12,-18%,3%,8%
Cc1ncc2c(c1CNC(=O)c1ccc3c(c1)OCO3)CCN(C(=O)c1cn3ccccc3n1)C2,17%[9.04 µM],.,-15%,.,.
CC(C)NC(=O)Nc1ccc2c(c1)C(=O)N([C@H](C)CO)C[C@H](C)[C@@H](CN(C)S(=O)(=O)c1ccc(F)cc1)O2,-13%,10,-2%,-15%,8%
COc1ccccc1C(=O)NCCn1cc(SCc2ccc(C)cc2)c2ccccc21,23µM*,.,?,.,.
SMILES,TDP1 cell CPT,IL-1B inflam inh,TDP1 cell noCPT,HT1080NT lethal,HT1080 IDH1KD tx
O=C(NC1CCCCC1)C1c2ccccc2OCC(=O)N1CCc1ccccc1 (stereo unspecified),-1%,6,-26%,3%,6%
Cc1nc(-c2ccc(F)cc2)sc1CCNC(=O)C(=O)Nc1ccc2c(c1)OCO2,?,.,-29%,.,.
OC[C@@H]1[C@@H](c2ccccc2)C(c2cccc(Cl)c2)=NN1c1ccccc1,21µM*,?,21µM*,12µM*,?
COc1ccc(NC(=O)C2CCCN2C(=O)Nc2ccc(OC)cc2)cc1 (stereo unspecified),7%,22,6%,-10%,1%
NC(=O)Nc1ccc(Nc2ccccc2)cc1,?,10,-28%,2%,1%
OCC[C@H]1NCc2cc(CO)cc(-c3ccccc3)c21,?,?,?,-4%,-1%
Fc1cccc(Nc2cc(-n3cccn3)ncn2)c1,21µM*,13,10µM*,-7%,-25%
O=C1CN(C(=O)CN2CCCC2)C(c2ccccc2)c2cc(Br)ccc2N1 (stereo unspecified),10%,17,-13%,-4%,-5%
CCc1nnc2c3ccccc3nc(Nc3ccc(F)c(Cl)c3)n12,18µM*,.,18µM*,.,.
CC(CN(C)C)CN1c2ccccc2Sc2ccccc21 (stereo unspecified),?,?,18µM*,16µM*,?
O=C(CN(c1ccc(F)cc1)S(=O)(=O)c1ccccc1)N1CCOCC1,-3%,2,-9%,-1%,-2%
CC(=O)N1c2ccc(S(=O)(=O)N3CCC(C(=O)Nc4cccc(C)c4)CC3)cc2CC1C (stereo unspecified),16µM*,21,?,-1%,-8%
COc1cc(Cn2c3ccc(NC(=O)CCc4cccnc4)cc3c(=O)n2C)ccc1F,9.2µM*,0,?,0%,-9%
COc1ccccc1NS(=O)(=O)c1ccc(NN=C2CCCC2)c([N+](=O)[O-])c1,18µM*,-7,16µM*,5%,-17%
C[C@@H](NC(=O)[C@@H]1CCCN1C(=O)[C@@H]1CCCN1C(=O)c1cccc2ccccc12)c1ccccc1,?,11,?,-2%,2%
Cc1ccc(NC(=O)COC(=O)c2ccc([N+](=O)[O-])o2)cc1S(=O)(=O)N1CCCCCC1,11%,-19,-7%,8%,13%
Cc1ccc(N2C(=O)CC(C)(C)CC2=O)cc1Cl,10%,8,1%,3%,22%
CCC1=C[C@@H]2CN(C1)Cc1c([nH]c3ccccc13)[C@@](C(=O)OC)(c1cc3c(cc1OC)N(C)[C@H]1[C@@](O)(C(=O)OC)[C@H](OC(C)=O)[C@]4(CC)C=CCN5CC[C@]31[C@@H]54)C2,0.06µM*,.,0.053µM*,.,.
CC(C)CC(=O)Nc1ccccc1Oc1ccccc1,-10%,7,-29%,6%,8%
CCOc1cccc(CNc2ccc(O)cc2)c1OCc1ccc(Cl)cc1Cl,15µM*,?,21µM*,?,21µM*
O=C(NC12CC3CC(CC(C3)C1)C2)C12CC3CC(C1)CC(n1cnc(Cl)n1)(C3)C2,21µM*,31,16µM*,14%,13%

# Source: PubChem BioAssay
